Consider 38 compounds from PubChem BioAssay AID504727 (Broad Institute, 2011).

Calls of active or inactive are those of the source.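 How the source made its calls: active means fitted half-maximal concentration AC50 at or below ten times the highest valid tested dose, with signal falling as DNA is displaced (actives reach about 34 µM in these data); inconclusive means flat fit at moderate signal loss, or poor fit quality; inactive means the rest, including signal rising instead of falling.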

The assay can be described thus: acridine orange-DNA binding displacement – biochemical, fluorescence polarization, cherry-picked samples, set 2, artefact control for KSHV LANA DNA-binding inhibitor project, dose response (AID 504727). The settings on record: series mostly up to 35 µM.
Regarding `Cc1ccc(NS(=O)(=O)c2ccc(C(=O)NCCCN3CCCC3=O)cc2)cc1`, the AC50 (commonly the concentration at which the activity in the assay is half-maximal) was “inactive”.
For `CC1CC(C)CN(C(=O)c2ccc3ncsc3c2)C1` (stereo not drawn), the AC50 result was “inactive”.
For the compound `COc1ccc(NC(=O)Cc2nnc(SCC(=O)Nc3nccs3)n2C)cc1`, the AC50 entry is “inactive”.
As for `COc1cccc(NC(=S)N2CCN(C(c3ccccc3)c3ccccc3)CC2)c1`, the entry is “inactive”; as for `O=C(C1CCCO1)N1CCN(c2ncccn2)CC1` (stereo not drawn), “inactive”; as for `Cc1cccnc1NC1(C(F)(F)F)N=C2SCCN2C1=O` (stereo not drawn), “inactive”.
In the case of `CCCc1nnc(NC(=O)CCC(=O)NCc2ccc(OC)cc2)s1`, the AC50 result is “inactive”.
As for `COc1ccc(CCNC(=O)CNC(=O)Cn2ccc3ccccc3c2=O)cc1OC`, the entry is “inactive”.
`COc1ccc(C(C)=O)cc1CN(C)C`: the AC50 entry is “inactive”.
Regarding `COc1ccc2noc3c2c1C(=O)c1ccccc1-3`, the concentration at half-maximal activity (AC50) was 241 nM (active).
As for `COC(=O)C1CCN(C(=O)COC(=O)Cc2c[nH]c3ccccc23)CC1`, the AC50 entry was “inactive”.
In the case of `CCOC(=O)CN1NC2(CCCCCC2)NC1=S`, the AC50 entry was “inactive”.
The entry for `O=C(NCCCO)c1ccc2nc(-c3ccco3)c(-c3ccco3)nc2c1` is “inactive”; for `COc1ccc(S(=O)(=O)N2CCC(C(=O)N3CCCCC3)CC2)cc1` it is “inactive”; for `COc1ccc(NS(=O)(=O)c2cccc3ccccc23)cc1` it is “inactive”.
Take `CC(OC(=O)CCN1C(=O)C2CC=CCC2C1=O)C(=O)Nc1ccc(F)cc1` (stereo not drawn): the AC50 entry was “inactive”.
On to `O=C(NC1(O)C(=O)c2ccccc2C1=O)c1c(Cl)cccc1Cl`, for which the AC50 entry is “inactive”.
Take `O=C(N/N=C\c1ccc([N+](=O)[O-])o1)c1cncc(Br)c1`: the AC50 result was “inactive”.
On to `Cc1cc(NS(=O)(=O)c2ccc(Nc3nc(-c4sc(N)nc4C)cs3)cc2)no1`, for which the AC50 entry is “inactive”.
Turning to `COc1ccc(-c2nc(C(=O)O)cs2)cc1OC`, the AC50 entry was “inactive”.
As for `CC(C)(C)n1nnnc1C(c1cccnc1)N(Cc1ccccc1)Cc1ccco1` (stereo not drawn), the half-maximal activity concentration (AC50) was 202 nM (active).
The entry for `C=CC1=C(C(=O)O)N2C(=O)[C@@H](NC(=O)/C(=N/OCC(=O)O)c3csc(N)n3)[C@H]2SC1` is “inactive”; for `CCN(C(=O)COC(=O)c1nc2nc(C)cc(C)n2n1)C1CCCCC1` it is “inactive”.
The entry for `Cc1cccc(-c2nsc(SCC(=O)Nc3nccs3)n2)c1` is “inactive”; for `C=CCOC(=O)C1=C[C@H](c2csc3ccccc23)C[C@H](OCc2ccc(CO)cc2)O1` it is “inactive”; for `Cc1nn(CC(=O)c2ccc(Br)s2)c(C)c1[N+](=O)[O-]` it is “inactive”.
On to `CCC(Sc1ncccc1C(=O)O)C(=O)N1CCCC1` (stereo not drawn), for which the AC50 entry was “inactive”.
As for `COc1cc(C(=S)N2CCN(c3cccc(Cl)c3)CC2)ccc1O`, the entry is “inactive”; as for `N#C/C(=C\c1ccc(-c2ccccc2[N+](=O)[O-])o1)C(N)=O`, “inactive”.
For the compound `CCOc1ccc2noc3c2c1C(=O)c1ccccc1-3`, the AC50 was 728 nM (active).
As to `COc1ccc(C)cc1NC(=O)C(OC(=O)c1cnccn1)c1ccccc1` (stereo not drawn), the AC50 result was “inactive”.
In the case of `CCN(CC)CCN1C(=O)c2cccc3cc(N)cc(c23)C1=O`, the concentration at half-maximal activity (AC50) was 17000 nM (active).
Consider `CC1=C(O)C(=O)C(C2=C(O)C(=O)C(C)=C(O)C2=O)=C(O)C1=O`, for which the AC50 entry was “inactive”.
As to `NS(=O)(=O)c1cc(C(=O)NC2CCSc3ccccc32)ccc1Cl` (stereo not drawn), the AC50 result was “inactive”.
For the compound `Nc1ccc2nc3c(=O)n(C4CCCCC4)c(=O)[nH]c3nc2c1`, the AC50 is 3190 nM (active).
For the compound `Cc1ccccc1NC(=S)NC(C)CCc1ccccc1` (stereo not drawn), the AC50 entry was “inactive”.
With `O=C(O)CCN1C(=O)/C(=C\c2ccc(-c3nc4ccccc4s3)o2)SC1=S`, the AC50 result was “inactive”.
On to `Cc1cc2c(N)cccc2nn1`, for which the AC50 result was “inactive”.
